According to PubChem BioAssay (NCI):
About 83,000 compounds went through this panel and 20% of them were active in at least one assay; those are over-represented in the sample as a whole.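 Cell lines were cultured in 96-well plates, exposed to a single compound concentration, and assessed for percent growth 48 hours later.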 Unmarked numbers belong to inactive results. Active and inactive are the calls of the source. How the source made its calls: active means growth percent below 10; inactive means the rest.

What was measured:
Experiment in all cases: NCI-60 one-dose screen, 48 h (100 = growth as untreated, 0 = no growth, -100 = all killed)
Settings in all cases: 10 µM unless noted
[1] = system: HCT-15 colon
[2] = system: HT29 colon
[3] = system: SNB-75 CNS
[4] = system: SNB-19 CNS
[5] = system: U251 CNS
[6] = system: PC-3 prostate
[7] = system: SK-MEL-5 melanoma
[8] = system: UACC-62 melanoma
[9] = system: LOX IMVI melanoma
[10] = system: SK-MEL-28 melanoma
[11] = system: SK-MEL-2 melanoma
[12] = system: EKVX NSCLC
[13] = system: SN12C renal
[14] = system: UO-31 renal
[15] = system: TK-10 renal
[16] = system: ACHN renal
[17] = system: A498 renal
[18] = system: CCRF-CEM leukemia
[19] = system: MOLT-4 leukemia

SMILES	growth [1]	growth [2]	growth [3] [%]	growth [4]	growth [5]	growth [6]	growth [7]	growth [8]	growth [9]	growth [10]	growth [11]	growth [12] [%]	growth [13]	growth [14]	growth [15]	growth [16]	growth [17]	growth [18]	growth [19]
COc1ccc(CN2C(=O)OC(C)(COC(C)=O)C2=O)cc1 (configuration not stated)	102%	107%	100	102%	104%	101%	101%	95.6%	100%	101%	111%	107	99.8%	95%	104%	102%	103%	99.5%	95.6%
COc1cc(C=C2C(=O)NC(=S)NC2=O)cc(CN2CCCC2)c1O	105%	109%	95.4	105%	96.2%	102%	111%	99.7%	97.6%	115%	110%	101	104%	87%	109%	111%	101%	107%	110%
CC1(C)N=C(N)N=C(N)N1c1cc(Cl)ccc1Cl	13%	24.8%	118	92.6%	80%	101%	98.1%	88.7%	70.2%	106%	19.5%	99.7	90.4%	91%	94%	-25.2% (active)	83.8%	96.1%	71.1%
CCCCNC(=O)c1ccc2c(c1)nc(-c1ccccc1)n2C1CCCCC1	72.5%	50.3%	114	110%	99%	90.9%	93.7%	87.3%	92.6%	106%	101%	88.4	102%	79.1%	130%	102%	101%	86.5%	94.6%
COc1ccc(C/C(C)=C(\c2ccc(O)cc2)c2ccc(OCCN3CCCCC3)cc2)cc1	72.7%	22.5%	77	97.1%	72.6%	67.4%	86.1%	90.5%	84.4%	90.3%	114%	90.1	89.9%	56.6%	85.2%	93.1%	110%	54.4%	38.4%
CC1=C2[C@@H](CC1)[C@]1(C)O[C@@](C3CCNCC3)(C[C@H]1OC(=O)CO)[C@H]2OC(=O)/C=C/c1ccccc1	93.4%	43.2%	68.9	90.6%	44.3%	66.6%	94.8%	93.3%	87.1%	94.1%	106%	91.8	53.1%	60.1%	97.3%	47%	9.48% (active)	78.9%	78.1%
CN(C)CCCn1c2c(c3cnccc3c1=O)C(=O)c1ccccc1-2	-3.54% (active)	-2.38% (active)	10.6	1.02% (active)	0.151% (active)	-5.36% (active)	-75.8% (active)	-64.6% (active)	-44.9% (active)	-28.1% (active)	-13.5% (active)	40.9	1.1% (active)	-39% (active)	3.67% (active)	-25.9% (active)	25.8%	9.81% (active)	-2.22% (active)
CC(=O)N1N=C(c2ccc(Nc3nc(Nc4ccc(F)cc4)nc(Nc4ccc(F)cc4)n3)cc2)CC1c1ccc(N(C)C)cc1 (configuration not stated)	46.9%	50.7%	62.7	66.2%	49.8%	32.8%	29.3%	57%	52.5%	64.2%	40.3%	47.5	100%	34%	72.9%	58.7%	63.5%	-2.06% (active)	14.2%
